Common to all, as to test: Cytotoxic Profiling of Annotated Libraries Using Quantitative High-Throughput Screening (AID 1296008); further: nearly all actives have a fitted effect of over 60% in size
Holding throughout (details): Five cell lines viability, CellTiter-Glo ATP luminescence, 48-72 h; max response: hits give low values

The test system of one experiment is HaCat. In a few lines: (§1)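 Compounds were pin-transferred onto cells and incubated 48 or 72 hr at 37 degree Celsius, 95% humidity. CellTiter-Glo was added, plates sat 10 min at room temperature, then ATP-coupled luminescence was imaged as the viability read-out.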
The test system of a further experiment is KB-3-1. In a few lines: as §1
The test system of a further experiment is NIH3T3. In a few lines:
as §1

Structures are written as SMILES. Results filed as inconclusive are left out. Unmarked numbers belong to inactive results. The source made the active and inactive calls. The call rests on the fitted dose curve; in most records, active means well fitted inhibition curve with a large enough effect; inconclusive means small, poorly fitted or top-dose-only effect; inactive means flat fitted curve, though single readings scatter.
On the % scale 0 is the no-effect control and ±100 the full control effect; potency means the concentration at half of the fitted maximal effect.

As to `C=C1[C@H](OC(C)=O)[C@H]2[C@@H](OC(C)=O)[C@](C)(OC(C)=O)C[C@]2(OC(C)=O)C(=O)[C@H](C)/C=C/C(C)(C)C(=O)[C@H](OC(=O)C(C)CC)[C@H]1OC(C)=O` (stereo partly specified), the values for the max response in the experiment with HaCat and in the experiment with NIH3T3 were -2.99% and -13.5%, respectively. Besides, in the experiment with KB-3-1, the call was inactive.

As for `C=C1C[C@]23C[C@H]1CC[C@H]2[C@@]12CC[C@H](O)[C@@](C)(C(=O)O1)[C@H]2[C@@H]3C(=O)O`, the results for the max response in the experiment on HaCat, in the experiment on KB-3-1 and with NIH3T3 were -1.9%, 6.55% and 3.45%, respectively.

Regarding `CC1(C)C2CC=C(COC3OC(COC4OCC(O)(CO)C4O)C(O)C(O)C3O)C1C2` (stereo unspecified), the results for the max response in the experiment with HaCat, in the experiment on KB-3-1 and with NIH3T3 were 3.64%, 4.52% and 3.88%, respectively.

As to `Cc1cc(C)nc(NS(=O)(=O)c2ccc(NC(=S)NC(=O)COc3ccc(Br)cc3Cl)cc2)n1`, the max response with HaCat is -3.13%; in the experiment on KB-3-1, 8.68%; with NIH3T3, -1.58%.

For the compound `CC(C)c1nnc(-c2ccc(-c3ccccc3)nc2)n1-c1cccc2nonc12`, the max response was 4.99% in the experiment with HaCat, 2.23% in the experiment on KB-3-1 and 4.73% in the experiment with NIH3T3.

Consider `CC(C)C1=CC2C(CC[C@]2(C)O)[C@](C)(O)CC1` (stereo partly specified), for which the max response in the experiment with HaCat is 2.33%; in the experiment on NIH3T3, 2.57%. Also, the call in the experiment on KB-3-1 was inactive.

Consider `COC(=O)C[C@H]1[C@]2(C)C3=C(C)[C@H](c4ccoc4)C[C@H]3O[C@@H]2[C@H](OC(C)=O)C2[C@](C)(C(=O)OC)C=CC(=O)[C@@]21C` (stereo partly specified), for which the max response with HaCat is -0.0032%; in the experiment on KB-3-1 it was 1.1%; in the experiment on NIH3T3, 4.56%.

As to `O=C(NCc1ccc(S(=O)(=O)c2cc(F)cc(F)c2)cc1)c1ccc2nccn2c1`, the Potency in the experiment on HaCat was 32.6 nM (active); in the experiment with KB-3-1, 4.6 nM (active); in the experiment on NIH3T3, 46.1 nM (active).

As to `O=C(/C=C\c1ccc(O)cc1)N[C@@H](Cc1ccc(O)cc1)C(=O)O`, the max response with HaCat is -12.4%; with KB-3-1, 1.07%; in the experiment on NIH3T3 it was -0.22%.

As to `CC(=O)O[C@H]1C[C@@](O)(C(C)C)C2[C@@H](OC(=O)c3ccc(O)cc3)C[C@@]3(C)O[C@H]3C[C@]21C` (stereo partly specified), the max response in the experiment with HaCat was -5.18%; in the experiment with KB-3-1 it was 2.79%; in the experiment with NIH3T3, -4.8%.

On to `CC(C)CN(C[C@@H](O)[C@H](Cc1ccccc1)NC(=O)O[C@@H]1CO[C@H]2OCC[C@H]21)S(=O)(=O)c1ccc(N)cc1`, for which the max response is -6.53% in the experiment with HaCat, -3.21% in the experiment on KB-3-1 and -1.09% in the experiment with NIH3T3.

Turning to `CC(C)(C)NCCCNC(=O)c1cccc(Br)c1`, the figures for the max response with HaCat, in the experiment on KB-3-1 and with NIH3T3 were 4.1%, 6.67% and 3.37%, respectively.

In the case of `CC1=CC2/C=C(\C)CC[C@@H](O)[C@@H](O)[C@@H]3O[C@@H]3C(=O)[C@]23C(=O)N[C@@H](CC(C)C)[C@@H]3[C@@H]1C` (stereo partly specified), the values for the max response in the experiment with HaCat, with KB-3-1 and with NIH3T3 were -27.7%, -2.72% and 1.23%, respectively.

Regarding `C=C1C(=O)O[C@@H]2C[C@H](C)[C@@]3(O)C=C(C(C)=O)[C@]4(CC3C[C@H]12)C(=O)O[C@H]1C[C@@H](C)C(CCC(C)=O)=CC[C@H]14` (stereo partly specified), the max response is -0.117% in the experiment with HaCat and -0.126% in the experiment on NIH3T3. Further, in the experiment with KB-3-1, the outcome was inactive.

Take `Cc1cnc(NC(=O)Nc2cc(Br)c(C)cc2OCC2CNCCO2)cn1` (stereo unspecified): the max response with HaCat is -19%. Moreover, the results for the Potency in the experiment with KB-3-1 and in the experiment on NIH3T3 were 14600 nM (active) and 2310 nM (active), respectively.

In the case of `OCC(CO[C@@H]1O[C@H](CO)[C@@H](O)[C@H](O)[C@H]1O)c1ccc2c(c1)OCO2` (stereo partly specified), the max response with HaCat was 1.18%; in the experiment on KB-3-1, -7.72%; with NIH3T3, -0.622%.

Regarding `Cc1cc(C)cc(C(=O)NOCCCCCC(=O)NO)c1`, the Potency is 1840 nM (active) in the experiment on HaCat, 2060 nM (active) in the experiment on KB-3-1 and 5800 nM (active) in the experiment with NIH3T3.

In the case of `O=C(O)c1cc(I)ccc1NC(=O)[C@H](Cc1ccccc1)NCc1ccccc1`, the max response with HaCat was -2.36%; in the experiment with KB-3-1, -0.475%; with NIH3T3, 1.92%.

For `CC[C@H]1OC(=O)[C@H](C)[C@@H](O[C@H]2C[C@@](C)(OC)[C@@H](O)[C@H](C)O2)[C@H](C)[C@@H](O[C@@H]2O[C@H](C)C[C@H](N(C)C)[C@H]2O)[C@](C)(O)C[C@@H](C)C(=O)[C@H](C)[C@H]2OC(=O)O[C@@]21C`, the max response in the experiment with HaCat was -4.77%; with KB-3-1, 7.84%; in the experiment on NIH3T3 it was 3.61%.

For the compound `CC(=O)OC1/C(C)=C/C(=O)C(OC(C)=O)C(C)(C)/C=C/C(C)C(=O)C2(OC(C)=O)CC(C)C(OC(=O)c3ccccc3)C12` (stereo unspecified), the values for the max response in the experiment on HaCat and in the experiment on NIH3T3 were -9.17% and -16.3%, respectively. Moreover, in the experiment on KB-3-1, the outcome was inactive.

As for `CC(=O)OC1C(OC(=O)c2ccccc2)C2C(C)(C)CC(=O)CC2(C)C23CCC(C)(C2)C(O)CC13` (stereo unspecified), the max response in the experiment on HaCat is 1.97%; with KB-3-1 it was -13.9%; in the experiment on NIH3T3 it was -5.55%.

In the case of `CC1OC(OC2C(CO)OC(OCC3OC(OC(=O)C45CCC(C)(C)CC4C4=CCC6C7(C)CCC(OC8OC(CO)C(O)C(OC9OC(CO)C(O)C(O)C9O)C8O)C(C)(C)C7CCC6(C)C4(C)CC5)C(O)C(O)C3O)C(O)C2O)C(O)C(O)C1OC1OC(CO)C(O)C(O)C1O` (stereo unspecified), the figures for the max response in the experiment on HaCat, in the experiment with KB-3-1 and in the experiment with NIH3T3 were -8.62%, -0.0406% and -0.84%, respectively.

Values taken from PubChem BioAssay (NCATS).
